Assay results from PubChem BioAssay AID588675 (Johns Hopkins Ion Channel Center, 2011).
Out of some 310,000 compounds screened, about 1,900 (0.61%) were called active.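 Rule for the calls: active = plate-corrected calcium response at least 3 library SD above typical, normal starting fluorescence, not activating the receptor alone; inactive = the rest.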 The full list was thinned out, with actives kept by preference.

These molecules were tested against Mas-related G-protein coupled receptor member X1 (Homo sapiens) (UniProt Q96LB2) (assay: allosteric enhancers of human MrgX1 signaling – HEK293 cells, Fluo-4 calcium flux, primary screen (AID 588675;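 note: compound read alongside a low EC10 to EC30 dose of BAM8-22 agonist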;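 for B-score: peak minus trough fluorescence over baseline measured at the second addition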)). Details: MrgX1-HEK293, Fluo-4 calcium flux, FDSS, at 10 µM; active compounds read high.
Sequence of Mas-related G-protein coupled receptor member X1 (Homo sapiens) (Q96LB2 whole entry, looked up): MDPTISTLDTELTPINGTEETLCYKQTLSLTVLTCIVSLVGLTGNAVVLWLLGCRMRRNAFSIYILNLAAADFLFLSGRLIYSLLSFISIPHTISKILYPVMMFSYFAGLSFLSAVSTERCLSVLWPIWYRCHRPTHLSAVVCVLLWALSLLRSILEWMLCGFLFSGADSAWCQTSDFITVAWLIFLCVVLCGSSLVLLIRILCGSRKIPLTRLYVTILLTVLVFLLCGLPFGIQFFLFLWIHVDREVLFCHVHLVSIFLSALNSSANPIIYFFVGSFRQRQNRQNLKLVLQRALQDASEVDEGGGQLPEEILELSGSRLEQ

SMILES	B-score
Cc1ccccc1-n1c(C)cc(/C=C2\NC(=O)NC2=O)c1C	inactive
COc1ccc(C2CC(=O)n3c(nc4ccccc43)S2)cc1OC (centres undefined)	inactive
CCOCc1nnc(NC(=O)CSc2ccc(C)cc2)s1	inactive
O=C(NC(Cc1ccccc1)C(=O)O)/C(=C\c1ccccc1)NC(=O)c1ccco1 (centres undefined)	inactive
COc1ccc(-c2cc(C(F)(F)F)nc(S(C)(=O)=O)n2)cc1OC	8.21 (active)
Cc1cc(NC(=O)COC(=O)COc2ccc(Cl)cc2C)c([N+](=O)[O-])cc1C	inactive
O=C(Cc1ccccc1)N1N=C(c2ccncc2)CC1(O)C(F)(F)F (centres undefined)	inactive
Cc1nc(-c2ccccc2)cn2c1nc1ccccc12	inactive
Cc1ccc(N2CC(C(=O)Nc3cc(Cl)ccc3-n3cncn3)CC2=O)cc1 (centres undefined)	inactive
CC1(C)CC2CC(C)(CN2c2ncnc3ccc(Br)cc23)C1 (centres undefined)	13 (active)
O=C(Nc1nc2c(F)cc(F)cc2s1)C1COc2ccccc2O1 (centres undefined)	9.52 (active)
O=C(N/N=C/C=C/c1ccccc1)C1CC1(c1ccccc1)c1ccccc1 (centres undefined)	14.2 (active)
COCC(=O)Nc1c(I)c(C(=O)NCC(O)CO)c(I)c(C(=O)N(C)CC(O)CO)c1I (centres undefined)	inactive
O=C(Nc1nnc(-c2ccccc2F)s1)c1ccccc1F	inactive
COc1ccc(CCNC(=O)C(=O)NCc2ccccc2C)cc1OC	inactive
COCCCN(C(=O)CSCc1ccc(C)cc1)c1c(N)n(Cc2ccccc2)c(=O)[nH]c1=O	inactive
CCOc1ccccc1NS(=O)(=O)c1c[nH]c(C(=O)OC)c1	inactive
CC1CCCC(C)N1/N=C/c1ccccc1OC(F)F (centres undefined)	inactive
COc1ccc(S(=O)(=O)N2CCCC(C(=O)NCCCn3ccnc3)C2)cc1OC (centres undefined)	inactive
Cc1ccc(S(=O)(=O)N2CCOCC2)cc1C(=O)Nc1ccccc1N1CCCC1	inactive
C=C(C)c1cccc(C(C)(C)NC(=O)NCCN(CC)CC)c1	inactive
COc1ccc(C2=CC(c3cccc(OC)c3)n3nnnc3N2)cc1 (centres undefined)	inactive
Cc1ccc(Oc2nc3ccccc3n3c(C)nnc23)cc1	inactive

SMILES	B-score
COCCCNC(=O)CN1CCN(Cc2ccccc2Cl)C1=O	inactive
O=C(c1cccc(-n2cccc2)c1)N1CCN(S(=O)(=O)c2ccc(F)cc2)CC1	inactive
CCc1ccc(N(CC(=O)Nc2sc3c(c2C(=O)OC)CCCC3)S(C)(=O)=O)cc1	8.16 (active)
Cc1nn(C(=O)c2ccoc2C)c(N)c1-c1ccccc1	15.4 (active)
Cc1cc(/C=C2\SC(=O)N(C)C2=O)c(C)n1-c1cccc(C(=O)O)c1	inactive
O=C(NNC(=O)c1cc2c(s1)CCCC2)c1ccccc1	6.55 (active)
O=C(c1cc2c(s1)CCC2)N1CCN(c2ccccc2)CC1	inactive
COC1(C2=NCCN2)COc2ccccc2O1 (centres undefined)	inactive
COc1ccc(-c2cn[nH]c2-c2ccc(OC)cc2)cc1	inactive
COc1ccc(N2C(=O)C(Cc3ccccc3)NC2=S)cc1 (centres undefined)	inactive
Cc1csc(=Nc2ccccc2)n1CCO	inactive
COC(=O)C1=C(C)NC2=C(C(=O)c3ccccc32)C1c1ccc(-c2ccc(C(=O)O)cc2)o1 (centres undefined)	16.1 (active)
CCn1cc(C(=O)NCC(=O)NC(C)(C)CO)c(=O)c2cc3c(cc21)OCO3	inactive
O=C(NCc1cccs1)C1CCN(S(=O)(=O)c2ccc3c(c2)OCCO3)CC1	inactive
Cc1ccc(-n2ccc(=O)c(C(=O)O)n2)cc1	inactive
O=C(O)CCN=C1CCc2ccccc2N1	inactive
CCOC(=O)N1CCN(C(=O)COCc2cc(-c3ccc4c(c3)OCO4)on2)CC1	6.93 (active)
O=C1NC2(CCCCCC2)C(=O)N1CCS(=O)(=O)Oc1ccccc1	inactive
N#CCCCn1c(O)c(N=NC(=O)C(O)c2ccccc2)c2ccccc21 (centres undefined)	inactive
COc1ccc(-c2nc(N)ncc2-c2ccc(Cl)cc2)c(O)c1	inactive
COc1cc(C(F)(F)F)nc2c(Br)c(C(C)(C)C)nn12	10.1 (active)
Cc1ccc(NC(=O)Nc2ccc3oc(C)nc3c2)cc1	inactive
CCOC(=O)C1(Cc2ccccc2C)CCCN(S(C)(=O)=O)C1 (centres undefined)	inactive

SMILES	B-score
Cc1nc2ccccc2cc1OCc1ccc(F)cc1	11.8 (active)
COc1ccc(Cl)cc1NC(=O)CN(C)C(=O)c1cc(-c2cccs2)nn1-c1ccccc1	inactive
CC1CCN(CCCNC(=O)CN2C(=O)CSc3ccc(S(=O)(=O)N4CCCCC4)cc32)CC1	inactive
CCOCc1nnc(NC(=O)CCS(=O)(=O)Cc2ccccc2)s1	inactive
Cc1ccccc1NC(=O)c1nn(-c2ccc(F)c(F)c2)ccc1=O	inactive
O=C(c1noc2c1CCCC2)N1CCc2ccccc2C1	inactive
CCOC(=O)c1cnc2ccc(F)cc2c1Nc1ccc2c(c1)OCCO2	inactive
CC(=O)Nc1ccc(S(=O)(=O)N(C)c2nc3ccccc3nc2Cl)cc1	inactive
CCOCc1nnc(NC(=O)CCC2CCCCC2)s1	7.99 (active)
Cc1cc(/C=C2/C(=N)N3C(=NC2=O)SN=C3S(C)(=O)=O)c(C)n1-c1ccccc1	11.8 (active)
COc1cccc(OC)c1C(=O)OCC(=O)/C(C#N)=C(\C)N	inactive
Cc1c(C(=O)NCC2CCCO2)sc2nc(-c3ccccc3)cn12 (centres undefined)	inactive
C/C(=N\NC(=S)Nc1ccc(C)cc1)c1cc2ccccc2o1	inactive
COc1ccccc1NC(=O)N1CCCC1C(=O)NCc1cccs1 (centres undefined)	inactive
O=C(c1cccc(S(=O)(=O)Nc2ccccc2Cl)c1)N1CCN(C(=O)c2ccco2)CC1	10.7 (active)
COc1ccc(F)c(-c2nc(CN3CCC(c4ccccc4)CC3)c(C)o2)c1	inactive
Cc1[nH]n(-c2cccc(Cl)c2)c(=O)c1/C=N/n1c(C)nc2ccccc2c1=O	inactive
COc1ccccc1CNS(=O)(=O)c1c(C)[nH]c(C)c1C(=O)N1CCCCC1	inactive
COc1ccccc1CN(C)C(=O)c1cc2ccccc2o1	inactive
O=C(c1ccccc1)C(Cn1cncn1)C(Sc1ccccc1)c1ccccc1 (centres undefined)	inactive
CN1C(C)(C)CC(NC(=O)CCC(=O)NC2CC(C)(C)N(C)C(C)(C)C2)CC1(C)C	inactive
COc1cc(S(=O)(=O)N(Cc2cccs2)C2CC2)ccc1-n1cnnn1	inactive
CS(=O)(=O)c1ccc2c(c1)SC1=NC(=O)/C(=C/c3ccco3)C(=N)N12	inactive
